The list is not random: actives were taken first. Their share in the collection is about 10%.
Pf growth 48h: inhibits P. falciparum growth in the first generation, 48 h | P. falciparum luciferase growth in erythrocytes, 48 h | Potency, µM (top dose mostly 28.7 µM), for inactives: at the highest dose activity change, negative = inhibition, hits mostly inhibitors | 310,000 tested, 5.9% active | AID 504832; also: % is scaled to controls: 0 for no effect and ±100 for the full control effect
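Cell-based growth assay: transgenic P. falciparum expressing firefly luciferase, cultured in red cells within RPMI 1640 containing 0.5% w/v Albumax, 24 mM bicarbonate and gentamycin. A drop in luciferase activity indicates inhibition.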
Pf growth 96h: P. falciparum growth inhibition at 96 hours. Potency, µM (top dose mostly 28.7 µM), for inactives: at the top dose activity change, negative = inhibition, usual class: inhibitors. P. falciparum luciferase reporter growth, 96 h. 320,000 tested, 6.9% active; also: % is scaled to controls: 0 for no effect and ±100 for the full control effect
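Infected RBCs, 2% Hct / 0.05% parasitemia final; luciferase-reporter P. falciparum; cpd 96 h, 37 C, 5% CO2; luciferase detection reagent; luminescence.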
SARS PLpro yeast: inhibitors of SARS-CoV papain-like protease in yeast; S. cerevisiae expressing SARS-CoV PLpro, growth rescue; 330,000 tested, 0.19% active; Potency, µM (top dose mostly 32.9 µM), inactives show at the highest dose activity, positive = growth rescue, actives largely listed as activators; calls by dose curve; also: 0% is about no effect; nearly all actives have a fitted effect of over 55% in size
NS1 inh: inhibitors of influenza NS1 protein function | Potency, µM (top dose mostly 46.1 µM), without a hit: at the highest dose activity, positive = more growth | 270,000 tested, 0.4% active | AID 2326; calls by dose curve; also: actives are rising curves; nearly all actives have a fitted effect of over 50% in size
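S. cerevisiae expressing influenza A NS1, grown in glucose, washed, then diluted 1:100 into pH 6.0 -URA galactose medium with 23 nl compound. Growth recovery read as OD600; NS1-free strain serves as control.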
Starred values were filed as active, the others as inactive; i = inactive; ? = inconclusive; . = no result shown; [ ] = remark or other dose. Unless noted, calls follow the shape of the dose curve; as a rule, active = well fitted inhibition curve with a large enough effect; inconclusive = small, poorly fitted or top-dose-only effect, or another doubt; inactive = no such curve, though single readings can be large or run the other way. Potency is read from the fitted curve at half-maximal effect.

SMILES	Pf growth 48h	Pf growth 96h	SARS PLpro yeast	NS1 inh
Cc1ccc(-c2noc(CCC(=O)NC3CCCc4ccccc43)n2)cc1 (stereo unspecified)	-23%	1.7µM*	1%	-8%
C#CCOCCOCCOCCNc1nc(N2CCN(C(=O)[C@H](CCCCN)n3cc(C(N)COC(=O)C(F)(F)F)nn3)CC2)nc(N2CCN(C(=O)[C@H](CCCCN)n3cc(C(N)CC(C)C)nn3)CC2)n1 (stereo partly specified)	-1%	65%	-1%	-1%
O=C(NCc1ccccc1)C1=C[C@H](c2csc3ccccc23)C[C@H](OCCCCO)O1	?	?	-4%	2%
CC(C)Sc1nc(SCC(=O)NCc2ccco2)c2c3c(sc2n1)COC(C)(C)C3	?	2.6µM*	4%	2%
CCc1ccc(N2CC(C(=O)Nc3ccc4c(c3)OCO4)CC2=O)cc1 (stereo unspecified)	-1%	12%	-3%	.
S=C(Nc1ccccc1)Nc1nccs1	?	7.4µM*	-2%	-33%
S=C(NCCc1ccccc1)N1CCN(C(=S)NCCc2ccccc2)CC1	-13%	18%	-1%	.
CCOC(=O)/C(=C\Nc1ccc(OC(F)(F)F)cc1)Sc1ncc(C(F)(F)F)cc1Cl	2.1µM*	.	-7%	?
CCC(=O)N1CCc2cc(S(=O)(=O)CCC(=O)N3CCN(c4ccc(F)cc4)CC3)ccc21	-19%	1µM*	3%	1%
Cc1ccccc1N/N=C/c1c(C)nc2ccccn12	9.3µM*	?	-3%	-5%
O=S1(=O)CC2SC(=S)N(Cc3ccccc3)C2C1 (stereo unspecified)	?	31%	0%	6%
CC(=O)c1c(C)oc2c1C(=O)c1ccccc1C2=O	?	-29%	26%	-16%
CC(C)Sc1nc(SCC(=O)O)c2c3c(sc2n1)COC(C)(C)C3	?	?	0%	?
Cc1cccc(C)c1OCC(O)CNS(=O)(=O)c1ccccc1C(=O)N1CCCCC1 (stereo unspecified)	?	12µM*	22%	-8%
CC(SC1=Nc2ccccc2C2CC=NN12)C(=O)NC1(C#N)CCCCC1 (stereo unspecified)	?	8.3µM*	0%	.
CC(C)(C)n1nnnc1C(c1ccc(Cl)cc1)N1CCCc2ccccc21 (stereo unspecified)	2.3µM*	33%	0%	0%
CCOc1ccc(S(=O)(=O)N(C)c2ccc(OCC(=O)Nc3nccs3)cc2)cc1	1.9µM*	?	0%	.
Cc1nn(-c2ccc(C(=O)O)cc2)c(C)c1Oc1ccccc1O	.	-25%	1%	1%
O=C(CSCc1c(F)cccc1Cl)NCc1cccnc1	-1%	?	-6%	8%
CC(C)Cn1c(CN2CCN(C(=O)c3ccco3)CC2)nc2c1c(=O)n(C)c(=O)n2C	4%	69%	-3%	.
COc1ccc2c(COC(=O)[C@@H]3CCCN3S(=O)(=O)c3ccc(Cl)cc3)cc(=O)oc2c1	5%	8%	-3%	.
COc1ccc(NC(=O)CSc2nnc(Cc3cccn3C)n2-c2ccc(F)cc2)cc1	?	?	-1%	-8%
O=c1[nH]nc(Cc2ncc(C(F)(F)F)cc2Cl)c2ccccc12	9%[0.00184 µM]	18%	7%	-1%
CCOC(=O)CSc1nc2ccsc2c(=O)n1C1CCN(C(=O)OCC)CC1	?	?	-1%	-73%
CCOc1ccc(S(=O)(=O)N2CCOCC2)cc1NC(=O)CN1C(=O)NC(C)(c2ccc(C)cc2)C1=O (stereo unspecified)	10µM*	?	1%	.
SMILES	Pf growth 48h	Pf growth 96h	SARS PLpro yeast	NS1 inh
CN1CCN(C(=S)c2ccc(Cl)cc2)CC1	0%	.	3%	4%
Cc1cc2cc(C(c3nnnn3C(C)(C)C)N(Cc3ccco3)CC3CCCO3)c(=O)[nH]c2cc1C (stereo unspecified)	?	?	3%	15%
C=CCc1cccc(C=Nc2cc(Br)ccc2O)c1O	?	12µM*	-43%	-46%
COc1cc(/C=N/NC(=O)Cc2ccc(Br)cc2)cc(OC)c1O	0%	12µM*	1%	2%
COc1ccc(-c2cnnc(N/N=C/c3ccc(C)o3)n2)cc1	?	4.1µM*	0%	2%
CNC(=O)CCCCC(=O)N/N=C/c1ccc(Cl)cc1Cl	-14%	-10%	1%	2%

Screens deposited in PubChem by National Center for Advancing Translational Sciences (NCATS).
